How the values were obtained:
Details in all cases: concentration: 1 μM, replicates: in singlicate; n = 1
CAMKK1 = system: CAMKK1
CAMKK2 = system: CAMKK2
CASK = system: CASK
CDC2L1 = system: T1, CDC2L1
T1 construct: gene CDK11B

CDC2L2 = system: CDC2L2
CDC2L5 = system: T2, CDC2L5
T2 construct: gene CDK13

CDK11 = system: T3, CDK11
T3 construct: gene CDK19

CDK2 = system: CDK2
CDK3 = system: CDK3
CDK4-cyclinD1 = system: CDK4-cyclinD1
CDK4-cyclinD3 = system: CDK4-cyclinD3
CDK4 = system: CDK4
CDK5 = system: CDK5
CDK7 = system: CDK7
CDK8 = system: CDK8
CDK9 = system: CDK9
CDKL1 = system: CDKL1
CDKL2 = system: CDKL2
CDKL3 = system: CDKL3
CDKL5 = system: CDKL5
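Further: KINOMEscan kinase panel screen.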

SMILES | %Inh (CAMKK1) | %Inh (CAMKK2) | %Inh (CASK) | %Inh (CDC2L1) | %Inh (CDC2L2) | %Inh (CDC2L5) | %Inh (CDK11) | %Inh (CDK2) | %Inh (CDK3) | %Inh (CDK4-cyclinD1) | %Inh (CDK4-cyclinD3) | %Inh (CDK4) | %Inh (CDK5) | %Inh (CDK7) | %Inh (CDK8) | %Inh (CDK9) | %Inh (CDKL1) | %Inh (CDKL2) | %Inh (CDKL3) | %Inh (CDKL5)
O=C(Nc1n[nH]c2cc(-c3cccc(F)c3)ccc12)C1CC1 [SB-735464] | 18% | 14% | 10% | 2% | 9% | 23% | 0% | 27% | 0% | 8% | 7% | 44% | 3% | 0% | 0% | 0% | 6% | 57% | 28% | 4%
Cl.Oc1cccc(Nc2ccnc3cc(-c4ccncc4)ccc23)c1 [GW494601] | 0% | 29% | 10% | 0% | 10% | 0% | 4% | 0% | 0% | 0% | 0% | 37% | 0% | 10% | 36% | 4% | 2% | 2% | 0% | 0%
O=C1Cc2cc(Nc3nc(NCc4cccc(S(=O)(=O)C(F)(F)F)c4)ncc3C(F)(F)F)ccc2N1 | 9% | 3% | 0% | 9% | 0% | 12% | 8% | 0% | 0% | 5% | 0% | 27% | 14% | 4% | 3% | 10% | 21% | 4% | 3% | 18%
COc1ccc(CNC(=O)NC2CCN(c3ccnc(Nc4ccc(OC)cc4)n3)C2)cc1 (stereo not shown) [GSK1379727] | 0% | 4% | 16% | 0% | 8% | 0% | 1% | 0% | 13% | 18% | 0% | 48% | 0% | 0% | 42% | 0% | 4% | 21% | 0% | 0%
CNc1ncnc2[nH]ncc12 [SKF-18355] | 0% | 0% | 22% | 0% | 0% | 0% | 0% | 0% | 12% | 0% | 0% | 17% | 0% | 0% | 0% | 0% | 8% | 30% | 19% | 3%
O=C(NCCCN1CCOCC1)c1cccc(Nc2nccc(Nc3ccc(Oc4ccccc4)cc3)n2)c1 [GW663929] | 0% | 7% | 7% | 10% | 26% | 0% | 15% | 0% | 0% | 6% | 0% | 16% | 0% | 20% | 34% | 19% | 5% | 28% | 0% | 0%
CN1c2ccc(NCc3ccc(F)cc3)cc2-c2c(cnn2C)S1(=O)=O | 0% | 0% | 26% | 0% | 0% | 27% | 0% | 25% | 0% | 21% | 0% | 0% | 6% | 0% | 62% | 15% | 20% | 19% | 0% | 0%
c1ccc(-c2n[nH]cc2-c2ccnc3ccccc23)nc1 [GW271431] | 17% | 30% | 0% | 0% | 24% | 0% | 34% | 0% | 0% | 0% | 0% | 0% | 0% | 0% | 5% | 0% | 7% | 5% | 0% | 6%
Fc1ccc(-c2ncn(CCCN3CCOCC3)c2-c2cccnc2)cc1 [SB-211743] | 0% | 0% | 6% | 0% | 0% | 0% | 0% | 0% | 16% | 0% | 0% | 1% | 0% | 8% | 0% | 0% | 28% | 0% | 0% | 0%
c1ccc(-c2cc(-c3c[nH]nc3-c3ccccn3)ccn2)cc1 [GW576604] | 5% | 24% | 0% | 0% | 16% | 0% | 11% | 13% | 0% | 0% | 0% | 49% | 0% | 0% | 13% | 0% | 0% | 0% | 0% | 0%
Cc1ccc(C(=O)NCC(N)=O)cc1-n1c(C)cc(OCc2ccc(F)cc2F)c(Br)c1=O | 3% | 0% | 0% | 7% | 20% | 0% | 0% | 0% | 0% | 0% | 0% | 0% | 0% | 0% | 8% | 0% | 44% | 3% | 9% | 0%
